# Data as given in the supplement of paper PMC11732987, “Enantioselective OTUD7B fragment discovery through chemoproteomics screening and high-throughput optimisation” (Communications Chemistry, 2025).
# A number with no mark means an inactive call.
# Columns and labels:
# Experiment in all cases: log2 ratio of Biotin-Ahx-Ub-VS probe labelling (fragment/DMSO); higher = less target engagement (more negative = stronger competition), active = hit call of the paper (q ≤ 0.05, log2 ratio ≤ -1)
# Settings in all cases: compound concentration: 200 uM; treatment time: 3 h
# OTUD6B = target: T1, OTUD6B (UniProt Q8N6M0)
# T1 sequence (whole entry): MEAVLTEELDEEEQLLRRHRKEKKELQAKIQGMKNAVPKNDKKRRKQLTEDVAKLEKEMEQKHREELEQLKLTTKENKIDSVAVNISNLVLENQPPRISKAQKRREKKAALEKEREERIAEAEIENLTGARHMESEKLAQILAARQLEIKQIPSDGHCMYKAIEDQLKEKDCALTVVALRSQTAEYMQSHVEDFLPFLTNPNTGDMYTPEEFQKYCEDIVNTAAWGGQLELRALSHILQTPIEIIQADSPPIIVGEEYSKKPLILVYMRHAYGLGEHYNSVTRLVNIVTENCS
# Summary of the method: (§1)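 Labelled DUBs from HEK293T lysate were NeutrAvidin-enriched, digested with LysC and trypsin, and run by diaPASEF LC-MS/MS. Before that, each 495 µg sample in Tris/CHAPS/IGEPAL buffer with protease inhibitors was treated in triplicate with fragment at 200 µM or vehicle for 3 h, then with Biotin-Ahx-Ub-VS at 0.5 µM final for 1 h. Values are average log2 ratios of fragment over vehicle by unpaired t-test, based on global-median-normalised Spectronaut label-free quantities from proteins with ≥2 unique peptides.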
# OTUD7B = target: T2, OTUD7B (UniProt Q6GQQ9)
# T2 sequence (whole entry): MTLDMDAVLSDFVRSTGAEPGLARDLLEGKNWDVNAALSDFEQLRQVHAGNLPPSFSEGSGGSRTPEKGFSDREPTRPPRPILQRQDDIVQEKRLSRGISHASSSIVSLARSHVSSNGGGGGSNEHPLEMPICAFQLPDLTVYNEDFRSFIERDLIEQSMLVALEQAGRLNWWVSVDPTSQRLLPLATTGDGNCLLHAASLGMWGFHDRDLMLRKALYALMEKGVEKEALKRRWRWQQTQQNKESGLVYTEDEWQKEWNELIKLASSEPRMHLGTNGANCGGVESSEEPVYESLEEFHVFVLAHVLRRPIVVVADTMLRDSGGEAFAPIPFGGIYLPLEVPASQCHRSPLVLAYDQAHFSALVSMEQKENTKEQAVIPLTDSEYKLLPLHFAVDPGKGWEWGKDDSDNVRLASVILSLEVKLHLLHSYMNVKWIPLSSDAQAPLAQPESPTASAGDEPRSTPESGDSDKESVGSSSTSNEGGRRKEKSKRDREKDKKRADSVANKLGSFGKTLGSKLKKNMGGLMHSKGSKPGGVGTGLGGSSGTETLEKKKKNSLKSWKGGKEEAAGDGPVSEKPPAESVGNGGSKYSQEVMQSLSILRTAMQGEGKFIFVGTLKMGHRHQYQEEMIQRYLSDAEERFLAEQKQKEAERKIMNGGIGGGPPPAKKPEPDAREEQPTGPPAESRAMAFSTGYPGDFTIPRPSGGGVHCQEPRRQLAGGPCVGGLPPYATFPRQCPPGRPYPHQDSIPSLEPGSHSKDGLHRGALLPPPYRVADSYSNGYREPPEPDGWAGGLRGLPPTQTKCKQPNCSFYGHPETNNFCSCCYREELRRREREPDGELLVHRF
# Summary of the method: as §1
# PRPF8 = PRPF8 (UniProt Q6P2Q9)
# Summary of the method: as §1
# PSMD7 = target: T3, PSMD7 (UniProt P51665)
# T3 sequence (whole entry): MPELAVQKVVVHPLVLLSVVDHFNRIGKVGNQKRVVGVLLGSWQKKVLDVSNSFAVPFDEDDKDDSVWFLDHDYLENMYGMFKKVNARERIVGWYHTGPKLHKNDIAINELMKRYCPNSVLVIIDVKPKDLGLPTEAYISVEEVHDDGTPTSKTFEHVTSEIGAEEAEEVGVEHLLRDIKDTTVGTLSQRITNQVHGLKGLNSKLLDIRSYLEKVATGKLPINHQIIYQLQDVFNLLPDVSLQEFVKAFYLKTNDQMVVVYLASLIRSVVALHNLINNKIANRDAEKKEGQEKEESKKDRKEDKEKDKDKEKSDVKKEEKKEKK
# Summary of the method: as §1
# UCHL1 = UCHL1 (UniProt P09936)
# Sequence of UCHL1 (P09936 whole entry, looked up): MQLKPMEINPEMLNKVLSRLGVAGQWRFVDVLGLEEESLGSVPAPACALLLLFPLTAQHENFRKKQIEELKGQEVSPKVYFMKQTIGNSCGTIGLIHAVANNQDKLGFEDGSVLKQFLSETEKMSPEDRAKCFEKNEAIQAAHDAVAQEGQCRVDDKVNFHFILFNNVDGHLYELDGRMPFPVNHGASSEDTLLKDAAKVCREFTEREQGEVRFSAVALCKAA
# Summary of the method: as §1
# UCHL3 = target: T4, UCHL3 (UniProt P15374)
# T4 sequence (whole entry): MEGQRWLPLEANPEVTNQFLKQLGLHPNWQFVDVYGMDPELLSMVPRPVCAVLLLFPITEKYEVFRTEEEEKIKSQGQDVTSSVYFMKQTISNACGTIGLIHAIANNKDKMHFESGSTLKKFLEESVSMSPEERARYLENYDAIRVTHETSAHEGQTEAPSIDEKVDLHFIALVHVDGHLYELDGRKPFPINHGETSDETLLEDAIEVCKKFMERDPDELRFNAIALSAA
# Summary of the method: as §1
# UCHL5 = target: T5, UCHL5 (UniProt Q9Y5K5)
# T5 sequence (whole entry): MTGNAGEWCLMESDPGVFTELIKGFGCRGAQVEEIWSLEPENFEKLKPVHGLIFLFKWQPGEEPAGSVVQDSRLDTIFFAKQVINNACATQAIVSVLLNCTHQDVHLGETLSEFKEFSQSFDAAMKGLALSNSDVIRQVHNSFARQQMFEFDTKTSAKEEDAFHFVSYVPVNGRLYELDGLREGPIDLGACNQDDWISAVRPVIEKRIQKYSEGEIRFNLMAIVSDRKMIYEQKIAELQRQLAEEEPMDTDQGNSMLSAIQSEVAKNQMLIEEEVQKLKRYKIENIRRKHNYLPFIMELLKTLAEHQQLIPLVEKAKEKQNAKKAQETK
# Summary of the method: as §1
# USP10 = USP10 (UniProt Q14694)
# Sequence of USP10 (Q14694 whole entry): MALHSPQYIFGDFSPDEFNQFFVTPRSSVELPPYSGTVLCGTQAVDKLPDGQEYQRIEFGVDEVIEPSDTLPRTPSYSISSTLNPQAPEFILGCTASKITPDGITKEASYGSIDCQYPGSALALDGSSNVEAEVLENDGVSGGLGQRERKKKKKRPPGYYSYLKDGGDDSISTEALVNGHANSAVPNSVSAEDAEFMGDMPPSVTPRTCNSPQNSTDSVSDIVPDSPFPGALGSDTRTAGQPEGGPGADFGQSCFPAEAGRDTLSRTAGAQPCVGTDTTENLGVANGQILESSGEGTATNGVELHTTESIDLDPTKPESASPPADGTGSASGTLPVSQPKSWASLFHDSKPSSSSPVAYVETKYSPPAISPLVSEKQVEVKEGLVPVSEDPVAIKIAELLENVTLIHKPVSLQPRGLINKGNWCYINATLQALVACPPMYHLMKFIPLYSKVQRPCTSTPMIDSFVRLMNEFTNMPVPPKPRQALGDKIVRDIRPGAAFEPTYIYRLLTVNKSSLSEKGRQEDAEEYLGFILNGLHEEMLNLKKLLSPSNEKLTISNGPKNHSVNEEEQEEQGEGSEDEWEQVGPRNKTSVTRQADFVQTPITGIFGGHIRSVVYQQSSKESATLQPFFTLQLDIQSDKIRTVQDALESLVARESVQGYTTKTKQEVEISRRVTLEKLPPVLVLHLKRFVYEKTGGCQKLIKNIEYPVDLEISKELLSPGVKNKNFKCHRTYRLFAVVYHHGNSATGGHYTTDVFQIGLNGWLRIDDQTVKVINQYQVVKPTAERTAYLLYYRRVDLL
# Summary of the method: as §1
# USP15 = target: T6, USP15 (UniProt Q9Y4E8)
# T6 sequence (whole entry): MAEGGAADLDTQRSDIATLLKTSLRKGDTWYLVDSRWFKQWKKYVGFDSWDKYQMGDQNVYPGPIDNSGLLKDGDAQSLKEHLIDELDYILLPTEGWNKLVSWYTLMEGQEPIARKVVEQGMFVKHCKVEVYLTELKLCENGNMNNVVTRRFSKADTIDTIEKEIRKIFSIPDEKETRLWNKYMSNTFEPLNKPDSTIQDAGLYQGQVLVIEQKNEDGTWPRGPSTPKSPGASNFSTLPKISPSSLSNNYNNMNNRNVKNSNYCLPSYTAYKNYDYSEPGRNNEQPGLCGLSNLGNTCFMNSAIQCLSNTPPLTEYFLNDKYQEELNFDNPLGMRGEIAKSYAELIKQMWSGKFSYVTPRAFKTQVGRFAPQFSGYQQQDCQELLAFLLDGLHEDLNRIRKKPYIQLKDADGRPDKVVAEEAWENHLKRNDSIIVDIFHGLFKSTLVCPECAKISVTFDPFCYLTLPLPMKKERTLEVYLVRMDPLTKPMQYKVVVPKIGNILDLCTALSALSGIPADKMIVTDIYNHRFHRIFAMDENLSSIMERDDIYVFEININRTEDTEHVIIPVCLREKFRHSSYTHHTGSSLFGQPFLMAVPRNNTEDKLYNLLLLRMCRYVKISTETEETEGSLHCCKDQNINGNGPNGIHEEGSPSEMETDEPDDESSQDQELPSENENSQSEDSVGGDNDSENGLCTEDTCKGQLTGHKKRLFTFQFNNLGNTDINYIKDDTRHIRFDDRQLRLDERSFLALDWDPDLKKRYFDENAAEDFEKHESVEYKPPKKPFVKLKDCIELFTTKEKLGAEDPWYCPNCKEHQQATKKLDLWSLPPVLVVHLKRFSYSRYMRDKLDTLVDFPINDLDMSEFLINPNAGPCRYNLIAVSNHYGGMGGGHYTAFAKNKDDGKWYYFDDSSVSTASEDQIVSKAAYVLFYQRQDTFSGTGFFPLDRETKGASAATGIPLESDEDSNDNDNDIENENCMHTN
# Summary of the method: as §1
# USP16 = USP16 (UniProt Q9Y5T5)
# Sequence of USP16 (Q9Y5T5 whole entry, looked up): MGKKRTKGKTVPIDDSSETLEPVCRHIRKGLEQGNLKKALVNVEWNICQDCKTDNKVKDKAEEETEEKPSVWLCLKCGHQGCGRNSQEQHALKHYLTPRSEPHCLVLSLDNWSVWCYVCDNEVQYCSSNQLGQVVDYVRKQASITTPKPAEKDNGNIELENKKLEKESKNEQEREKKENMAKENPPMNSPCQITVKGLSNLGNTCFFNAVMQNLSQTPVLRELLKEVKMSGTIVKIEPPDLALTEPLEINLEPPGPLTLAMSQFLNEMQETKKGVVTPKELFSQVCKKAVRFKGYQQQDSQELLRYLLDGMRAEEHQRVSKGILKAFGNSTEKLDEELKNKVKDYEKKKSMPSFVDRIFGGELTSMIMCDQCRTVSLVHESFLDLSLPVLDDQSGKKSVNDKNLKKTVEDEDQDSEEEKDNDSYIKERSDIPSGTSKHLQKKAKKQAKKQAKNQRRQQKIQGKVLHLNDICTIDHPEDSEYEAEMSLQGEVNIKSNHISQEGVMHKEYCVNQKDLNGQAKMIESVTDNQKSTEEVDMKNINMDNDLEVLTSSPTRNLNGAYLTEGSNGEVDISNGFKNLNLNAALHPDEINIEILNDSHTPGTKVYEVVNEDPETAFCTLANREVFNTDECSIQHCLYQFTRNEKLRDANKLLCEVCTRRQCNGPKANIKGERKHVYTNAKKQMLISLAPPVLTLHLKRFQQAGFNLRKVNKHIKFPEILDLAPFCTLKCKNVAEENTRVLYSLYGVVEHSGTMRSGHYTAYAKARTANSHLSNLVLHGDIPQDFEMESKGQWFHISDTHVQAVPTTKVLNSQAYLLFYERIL
# Summary of the method: as §1
Structure (SMILES),log2 ratio of Biotin-Ahx-Ub-VS probe labelling (OTUD6B),log2 ratio of Biotin-Ahx-Ub-VS probe labelling (OTUD7B),log2 ratio of Biotin-Ahx-Ub-VS probe labelling (PRPF8),log2 ratio of Biotin-Ahx-Ub-VS probe labelling (PSMD7),log2 ratio of Biotin-Ahx-Ub-VS probe labelling (UCHL1),log2 ratio of Biotin-Ahx-Ub-VS probe labelling (UCHL3),log2 ratio of Biotin-Ahx-Ub-VS probe labelling (UCHL5),log2 ratio of Biotin-Ahx-Ub-VS probe labelling (USP10),log2 ratio of Biotin-Ahx-Ub-VS probe labelling (USP15),log2 ratio of Biotin-Ahx-Ub-VS probe labelling (USP16)
Cl.O=C(CCl)N[C@H]1C[C@@H](n2cccn2)C1,-0.0562,-0.797,0.13,0.118,-1.11,0.478,-0.14,0.0484,-0.22,0.0253
Cc1nc(-c2cccc(NC(=O)CCl)c2)cs1,-0.247,-0.69,0.052,-0.167,-0.133,-0.844,-0.43,-0.202,-0.235,-0.418
Cl.O=C(CCl)N1CCC(n2nc3ccccc3n2)CC1,-0.35,-0.287,0.224,-0.494,-0.9,-0.23,-0.457,-0.135,-0.702,-0.441
CC(NC(=O)CCl)c1noc(Cc2ccccc2)n1 (stereo not given),-0.409,-0.724,0.0633,-0.49,-1.97 (active),-0.00714,-0.344,0.046,-0.331,-0.296
O=C(CCl)N1CCC(OCc2ccccc2F)CC1,0.102,-0.198,0.14,0.0473,-1.13 (active),0.341,-0.00457,-0.192,-0.104,-0.184
O=C(CCl)N1CCC[C@@H]1c1ccon1,-0.245,-0.356,0.0558,-0.283,-1.49 (active),0.0429,-0.401,-0.0611,-0.228,-0.0988
O=C(CCl)N1CCc2ccccc2C(O)C1 (stereo not given),-0.357,-1.21 (active),0.137,-0.212,-1.58 (active),-0.197,-0.317,-0.14,-0.392,0.132
Cc1ccc(CC(NC(=O)CCl)c2ccccn2)cc1.Cl (stereo not given),0.0158,-0.295,0.0556,-0.125,-0.621,0.459,0.179,-0.00276,0.0178,0.0921
NC(=O)C1CCCN(C(=O)CCl)C1 (stereo not given),0.0096,-0.633,0.0408,-0.26,-1.4 (active),0.133,0.0623,-0.05,-0.0343,-0.387
CN(C)C(=O)c1ccc(NC(=O)CCl)cc1,-0.253,-0.664,-0.106,-0.259,-1.46 (active),-0.282,-0.194,-0.0447,0.0049,-0.712
CNC(=O)Cn1cc(NC(=O)CCl)cn1,-0.476,-0.454,1e-05,-0.0882,-1.59 (active),0.189,-0.399,-0.209,-0.375,-0.148
O=C(CCl)Nc1nc(-c2cccs2)cs1,-0.434,-0.695,0.14,-0.0595,-1.45 (active),0.426,-2.61 (active),-0.0951,-0.354,-0.00927
CCCn1nccc1NC(=O)CCl,0.0729,-1.42 (active),0.193,-0.254,-0.343,0.0705,-0.074,-0.0888,-0.238,-0.307
Cl.Cn1nc2c(c1CNC(=O)CCl)CCCC2,-0.361,-1.04 (active),-0.184,-0.299,-1.7 (active),0.314,-0.368,-0.24,-0.224,-0.4
O=C(CCl)Nc1ccc2c(c1)OC(F)(F)O2,-0.167,-0.873,0.00481,-0.159,-1.06 (active),0.0771,-0.471,-0.126,-0.192,0.132
